FLuc counter: firefly luciferase modulation, counter-screen for miR-21 project | P08659 | purified FLuc, Km substrates, luminescence inhibition | Potency, µM (series often up to 57.5 µM), inactives show at the highest dose activity change, negative = inhibition, actives largely listed as inhibitors | actives 6.9% (n = 360,000) | AID 588342;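 further: plate controls were vehicle for no effect and reference inhibitor for full effect; nearly all actives have a fitted effect of over 55% in size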
Target sequence (P08659 whole entry, looked up): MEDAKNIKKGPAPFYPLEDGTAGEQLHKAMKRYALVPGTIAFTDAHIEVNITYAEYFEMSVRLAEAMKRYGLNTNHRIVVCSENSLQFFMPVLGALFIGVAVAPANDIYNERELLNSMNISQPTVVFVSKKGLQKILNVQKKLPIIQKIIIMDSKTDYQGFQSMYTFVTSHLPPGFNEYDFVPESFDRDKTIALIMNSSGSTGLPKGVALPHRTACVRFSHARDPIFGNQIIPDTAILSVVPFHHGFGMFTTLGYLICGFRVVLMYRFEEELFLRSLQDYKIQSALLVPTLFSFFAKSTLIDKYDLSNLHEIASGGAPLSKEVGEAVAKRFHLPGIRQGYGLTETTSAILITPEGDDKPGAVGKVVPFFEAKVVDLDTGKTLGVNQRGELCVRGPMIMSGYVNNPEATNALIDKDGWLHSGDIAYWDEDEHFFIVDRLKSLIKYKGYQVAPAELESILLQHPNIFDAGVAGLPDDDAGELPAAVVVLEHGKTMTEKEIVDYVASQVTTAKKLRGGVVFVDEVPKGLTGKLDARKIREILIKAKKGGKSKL
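Purified P. pyralis luciferase (10nM final) with 10uM D-luciferin and 10uM ATP (Km levels) in 50mM Tris acetate pH 7.5, 10mM Mg acetate, 0.01% Tween-20, 0.05% BSA; qHTS 6-point titration, ~60 µM downward; luminescence read.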
SMN2 splice enh: increases expression of the SMN2 splice variant. HEK293 SMN2-luciferase splicing reporter, luminescence, 30-36 h. Potency, µM (series often up to 46.1 µM), without a hit: at the highest dose activity change, positive = activation, usual class: activators. actives 2.8% (n = 210,000). AID 1458; further: % of control where 0% means no effect; nearly all actives have a fitted effect of over 55% in size
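qHTS luciferase splicing reporter: luminescence rises when SMN2 exon 7 is included in transfected HEK293 cells. Compound exposure lasted 30-36 h at 37C, with 4.5 mM final sodium butyrate as control, followed by a ONE-Glo read.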
ELG1 genotoxic: inducers of genotoxicity in HEK293T ELG1-luciferase cells; Potency, µM (series often up to 46 µM), for the others: at the top dose activity change, positive = activation, hits mostly activators; HEK293T ELG1-luciferase reporter, luminescence, 16 h; actives 1.3% (n = 330,000); further: % of control where 0% means no effect; nearly all actives have a fitted effect of over 60% in size
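Luminescence read-out: rising ELG1-luciferase signal, reflecting elevated ELG1 protein under genetic stress, flags genotoxic compounds. Cells were treated for 16 hr at 37 °C before ONE-Glo detection.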
Luc counter: counter-screen: inhibitors of Kinase-Glo firefly luciferase; Q27757; Kinase-Glo luciferase, ATP luminescence, 8 min; Potency, µM (titrated, usually from 38.3 µM), for inactives: at the top dose activity change, negative = inhibition, most hits filed as inhibitors; actives 0.28% (n = 200,000); AID 1379; further: on the % scale 0 is the no-effect control and ±100 the full control effect; nearly all actives have a fitted effect of over 60% in size
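Substrate mix (final 50 mM imidazole pH 7.2, 50 mM KCl, 7 mM MgCl2, 10 uM ATP, 0.01% Tween 20, 0.05% BSA) plus pin-tool compound, then Kinase-Glo detection mix; 8 min ambient, luminescence read.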
NPC1 promoter act: NPC1 promoter activation. actives 2.4% (n = 320,000). AID 485313. Potency, µM (top dose mostly 9.22 µM), for the others: top-dose activation, actives largely listed as activators. Huh7 NPC1 promoter luciferase reporter, 24 h; further: % of control where 0% means no effect; nearly all actives have a fitted effect of over 60% in size
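Luciferase expression driven by the NPC1 promoter was measured in stably transfected Huh7 cells after a 24 h compound incubation, using a luciferase reagent and a luminescence read.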
Rab9 promoter act: activators of Rab9 promoter; Huh7 Rab9 promoter-luciferase reporter, luminescence, 24 h; Potency, µM (titrated, usually from 9.22 µM), without a hit: top-dose activation, negative = inhibition, hits mostly activators; actives 2.8% (n = 320,000); AID 485297; further: % of control where 0% means no effect; nearly all actives have a fitted effect of over 60% in size
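Promoter activation is measured as luciferase luminescence in Huh7 cells stably transfected with a Rab9 promoter–luciferase construct, following 24 h compound exposure at 37 °C and 10 min reagent incubation at ambient temperature.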
Numbers without * were called inactive; ? = inconclusive; / = no result given; [ ] = another dose, or the depositor's remark. A selection: hits, their analogues and other compounds. The true share with any hit is near 7.5%. The call rests on the fitted dose curve; in most records, active means well fitted curve in the direction sought with a large enough effect; inconclusive means small, poorly fitted or top-dose-only effect, or another doubt; inactive means no such curve, though single readings can be large; an effect the other way counts as inactive or inconclusive. Potency means the concentration at half of the fitted maximal effect.

SMILES	FLuc counter	SMN2 splice enh	ELG1 genotoxic	Luc counter	NPC1 promoter act	Rab9 promoter act
CCCOC(=O)CSc1ncnc2sc3c(c12)CCC(C)C3 (stereo not given)	8.5µM*	-1%	/	/	/	/
COc1ccccc1N1CCN(/N=C\c2ccccc2)CC1	15µM*	/	?	/	?	?
COc1cc(/C=N/NC(=O)c2cccc(NC(=O)c3ccccc3)c2)ccc1O	9.5µM*	/	-8%	/	16%	20%
COC(=O)c1ccc(COc2cccc(OC)c2)o1	?	2%	23µM*	-1%	-5%	-2%[1.84 µM]
COc1ccc(Cl)cc1C(=O)Nc1cccnc1	-6%	/	1%	/	0%	0%
CNC(=O)COC(=O)/C=C/c1cn(-c2ccccc2)nc1-c1ccc2c(c1)OCCO2	-16%	-32%	-4%	3%	-4%	18%
O=C(NC1CCCCC1)c1nc2c(nnn2Cc2ccccc2Cl)c(=O)[nH]1	-4%	-29%	0%	0%	1%	-7%
COc1ccc(CNC(=O)CSc2nc(-c3ccccc3)cc(-c3cccs3)c2C#N)cc1	2%	21%	?	-2%	-2%	1%
O=C(Nc1ccc(Cl)c(C(F)(F)F)c1)C1CCN(S(=O)(=O)c2cccc3nonc23)CC1	2%	-7%	/	/	/	/
Cc1sc(NC(=O)c2cccs2)c(C(N)=O)c1C	11µM*	10µM*	?	-13%	18%	?
CCC(=O)Nc1cc(NC(=O)CSc2ncc(-c3ccc(F)cc3)n2Cc2ccco2)ccc1C	12µM*	16%	18µM*	10%	2.8µM*	?
N[C@H](Cc1cc(I)c(Oc2cc(I)c(O)c(I)c2)c(I)c1)C(=O)O	/	-5%[20.6 µM]	/	-1%[17.1 µM]	/	/
CCc1ccc(CSc2nccn2-c2ccccc2)cc1	-1%	-3%	0%	-8%	-3%	0%
CN(/N=C/c1c[nH]c2ccccc12)c1cnn(-c2ccc(F)c(Cl)c2)c(=O)c1Cl	13µM*	8%	3%	-2%	-1%	11%
CCc1ccc(-c2cc3c(=O)n(CC(=O)NCCCN4CCN(C)CC4)ncn3n2)cc1	2.4µM*	/	?	/	2.8µM*	2.8µM*
CCn1ccc(C(=O)Nc2c(C)nn(Cc3c(F)c(F)c(F)c(F)c3F)c2C)n1	0%	15%	-1%	1%	-2%	3%
CC(C)(C)C1CCc2c(sc3nc(-c4cc5cc(Cl)ccc5oc4=O)[nH]c(=O)c23)C1 (stereo not given)	-14%	/	/	/	/	/
CCOc1ccc(NC(=O)Cn2c(=O)n(Cc3ccc(C(=O)NCc4ccc(C)cc4)cc3)c(=O)c3ccccc32)cc1	1%	-2%	/	/	/	/
CCOc1ccc(NC(=O)C2CCN(C(=O)C3CC(=O)N(c4ccc(C)cc4)C3)CC2)cc1 (stereo not given)	-2%	/	-6%	/	0%	0%
Cc1ccc2c(c1)-c1nc3ccccc3cc1C2=NC1CCCCC1	11µM*	6.3µM*	?	-2%	?	3.5µM*
COc1ccc(-c2nc3ccccc3[nH]2)cc1	0.67µM*	2.5µM*	0.52µM*	8.9µM*	0.5µM*	0.63µM*
CC(=O)Nc1cc(C(=O)OCC(=O)c2ccccc2)ccc1C	19µM*	10µM*	15µM*	-3%	3.2µM*	4.5µM*
COc1cc(/C=N/Nc2ccccc2[N+](=O)[O-])ccc1OC(=O)c1ccccc1F	9.5µM*	6.3µM*	2.6µM*	?	4µM*	3.2µM*
COc1ccc(NC(=O)c2ccc(-c3cccc(Cl)c3C)o2)cc1	?	10%	/	/	/	/
CC(C)c1ccc(NC(=O)Cn2cc(S(=O)(=O)Cc3cccc(Cl)c3)c3ccccc32)cc1	0%	/	/	/	/	/
SMILES	FLuc counter	SMN2 splice enh	ELG1 genotoxic	Luc counter	NPC1 promoter act	Rab9 promoter act
C=CCn1c(C)cc(-c2csc(NC(=O)C3=COCCO3)n2)c1C	9.5µM*	/	?	/	2.2µM*	1.6µM*
CCOc1ccc(NC(=O)COc2ccc3c(c2)OCO3)cc1	-18%	/	15%	/	0%	-3%
CCc1cccc(C)c1NC(=O)Cn1ccn(-c2cccc(OC)c2)c(=O)c1=O	-20%	/	/	/	/	/
C=CCOc1ccc(/C(O)=C2/C(=O)C(=O)N(CCCn3ccnc3)C2c2ccco2)cc1 (stereo not given)	-18%	10%	6%	-2%	16%	?
COc1ccc(O)c(/C=C(\C#N)C(=O)Nc2cccnc2)c1	4.8µM*	5%	?	-4%	8%	21%
Brc1ccc(-c2cn3c(n2)SCC3)cc1	5.4µM*	10µM*	10µM*	-6%	1.1µM*	0.71µM*
Cc1ccc(C(=O)Nc2nccs2)cc1	8.5µM*	10µM*	?	-15%	2.8µM*	2.2µM*
Cc1ccc2nc(-c3ccc(NC(=S)NC(=O)C(C)C)cc3)sc2c1	3.8µM*	/	9.2µM*	13%	0.4µM*	1.8µM*
O=C(C[C@@H]1C/C=C/CCCC(=O)O[C@H](c2ccccc2)CNC1=O)N[C@H](CO)Cc1ccccc1	/	/	0%	/	/	/
Cc1ccc(C=Nc2ccccc2C#N)s1	1.3µM*	3%	9%	-21%	0%	0%
Cc1ccc(CCNC(=O)CN2CCN(Cc3ccc(Cl)cc3)C2=O)cc1	2%	-7%	/	/	/	/
O=C(Nc1cccc(NC(=O)c2cccs2)c1)c1ccco1	?	?	0%	0%	9%	-1%
O=c1c2ccccc2nnn1CSc1nnc(-c2ccc3c(c2)OCO3)o1	6.7µM*	?	?	-5%	?	?
Cc1sc2nc(-c3cccs3)oc(=O)c2c1C	11µM*	/	3%	/	15%	-2%
CCOc1cc(/C=N/Nc2nc(Nc3ccccc3)nc(N3CCCCC3)n2)ccc1OCC(=O)O	1.1µM*	-3%	-2%	2%	0%	25%
CC[C@@H]1[C@H]2CCCC(=O)N3CC[C@@H](C[C@@H]1OC(=O)Nc1ccccc1)[C@@H]23	0%	/	0%	/	0%	-2%
COc1ccc(-n2c(=O)c(-c3cn(C)c4ccccc34)nc3cncnc32)cc1	/	0%	/	-4%	/	/
COc1cc(SC)ccc1C(=O)Nc1ccc2c(c1)OCO2	1.3µM*	11µM*	2.6µM*	-3%	0.89µM*	1.6µM*
O=C(Nc1ccncc1)c1ccc(Cl)cc1	?	/	-7%	/	-3%	2%
COC(=O)c1ccc(OCC2c3cc(OC)c(OC)cc3CCN2C(=O)Cc2ccc(OC)cc2)cc1 (stereo not given)	2%	/	/	/	/	/
O=C(Nc1ccc2c(c1)OCCO2)N1CCN(c2ccc(F)cc2)CC1	-16%	-50%	20%	2%	6%	-6%
O=C(Nc1ccc(N2CCN(C(=O)c3ccccc3)CC2)c(Cl)c1)c1ccc(Br)o1	-1%	-42%	-7%	-4%	-4%	-9%
COc1ccc(N(CC(=O)Nc2ccc(C)c(C)c2)S(=O)(=O)c2ccc(C)cc2)cc1OC	2%	-1%	/	/	/	/
Cc1cc(C(=O)CN2C(=O)C(=O)N(Cc3ccccc3)C2=O)c(C)n1-c1ccccc1F	19µM*	-1%	2%	4%	0%	-3%
CCCn1c(CCC(=O)Nc2cccc(C)c2C)nc2cccnc21	-6%	-3%	/	/	/	/
COc1ccc(OC)c(NC(=O)Nc2nnc(N3CCCCC3C)s2)c1 (stereo not given)	19µM*	/	7%	/	11%	7%

Screening results as filed in PubChem.
